In PubChem BioAssay (NCATS):
Results filed as inconclusive are left out. Calls of active or inactive are those of the source. Calls follow the shape of the dose curve; as a rule, active = well fitted cell-killing curve with a large enough effect; inconclusive = small, poorly fitted or top-dose-only effect, or effect the other way; inactive = flat fitted curve, though single readings scatter.

What was measured:
Experiment in all cases: Primary qHTS to identify gynecologic anti-cancer compounds using libraries of approved drugs and bioactive compounds (AID 1345084); also: nearly all actives have a fitted effect of over 55% in size
CAOV3 = settings: Gynecologic cancer cell panel viability, ATPlite luminescence, 48 h; series mostly up to 57.5 µM
How it was run: (§1)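 48 h compound exposure at 37 C, 5% CO2; five-point qHTS. ATPlite luminescence readout of cell ATP.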

CASKI = settings: Gynecologic cancer cell panel viability, ATPlite luminescence, 48 h; series mostly up to 57.5 µM
How it was run: as §1

Es-2 = settings: Gynecologic cancer cell panel viability, ATPlite luminescence, 48 h; series mostly up to 57.5 µM
How it was run: as §1

HeLa = settings: Gynecologic cancer cell panel viability, ATPlite luminescence, 48 h; series mostly up to 57.5 µM
How it was run: as §1

Hek293T = settings: Gynecologic cancer cell panel viability, ATPlite luminescence, 48 h, control line for the selectivity index; series mostly up to 57.5 µM
How it was run: as §1

JEG-3 = settings: Gynecologic cancer cell panel viability, ATPlite luminescence, 48 h; series mostly up to 57.5 µM
How it was run: as §1

OV90 = settings: Gynecologic cancer cell panel viability, ATPlite luminescence, 48 h; series mostly up to 57.5 µM
How it was run: as §1

PA-1 = settings: Gynecologic cancer cell panel viability, ATPlite luminescence, 48 h; series mostly up to 57.5 µM
How it was run: as §1

SKOV3 = settings: Gynecologic cancer cell panel viability, ATPlite luminescence, 48 h; series mostly up to 57.5 µM
How it was run: as §1

Tov-21-G = settings: Gynecologic cancer cell panel viability, ATPlite luminescence, 48 h; series mostly up to 57.5 µM
How it was run: as §1

Tov112D = settings: Gynecologic cancer cell panel viability, ATPlite luminescence, 48 h; series mostly up to 57.5 µM
How it was run: as §1
% is scaled to controls: 0 for no effect and ±100 for the full control effect.

COc1c2c(c(C)c3c1C(=O)OC3)OC1(C)CC(O)C3(O)C(C)(C)OC(=O)CCC3(C)C1C2 (centres undefined)
inactive: Potency (CAOV3) | Potency (CASKI) | Potency (Es-2) | Potency (HeLa) | Potency (Hek293T) | Potency (JEG-3) | Potency (OV90) | Potency (PA-1) | Potency (SKOV3) | Potency (Tov-21-G) | Potency (Tov112D)

C=C1C[C@]23C[C@H]1CC[C@H]2[C@@]12C=C[C@H](O)[C@@](C)(C(=O)O1)[C@H]2[C@@H]3C(=O)O
inactive: Potency (CAOV3) | Potency (CASKI) | Potency (Es-2) | Potency (HeLa) | Potency (Hek293T) | Potency (JEG-3) | Potency (OV90) | Potency (PA-1) | Potency (SKOV3) | Potency (Tov-21-G) | Potency (Tov112D)

COc1cc(/C=C/C(=O)OC[C@H]2O[C@H](O[C@]3(CO)O[C@H](CO)[C@@H](O)[C@@H]3O)[C@H](O)[C@@H](O)[C@@H]2O)cc(OC)c1O
inactive: Potency (CAOV3) | Potency (CASKI) | Potency (Es-2) | Potency (HeLa) | Potency (Hek293T) | Potency (JEG-3) | Potency (OV90) | Potency (PA-1) | Potency (SKOV3) | Potency (Tov-21-G) | Potency (Tov112D)

C[C@@H]1CC[C@]2(C(=O)O)CC[C@]3(C(=O)O)C(=CCC4[C@@]5(C)CC[C@H](O[C@@H]6O[C@@H](C)[C@H](O[C@@H]7O[C@H](CO)[C@@H](O)[C@H](O)[C@H]7O)[C@@H](O)[C@H]6O)C(C)(C)C5CC[C@]43C)C2[C@H]1C (some centres undefined)
inactive: Potency (CAOV3) | Potency (CASKI) | Potency (Es-2) | Potency (HeLa) | Potency (Hek293T) | Potency (JEG-3) | Potency (OV90) | Potency (PA-1) | Potency (SKOV3) | Potency (Tov-21-G) | Potency (Tov112D)

c1ccc(Cc2ncc3c(n2)CCNCC3)cc1
inactive: Potency (CAOV3) | Potency (CASKI) | Potency (Es-2) | Potency (HeLa) | Potency (Hek293T) | Potency (JEG-3) | Potency (OV90) | Potency (PA-1) | Potency (SKOV3) | Potency (Tov-21-G) | Potency (Tov112D)

CC(C)C1=CC2=CCC3[C@](C)(CCC[C@@]3(C)C(=O)O)C2CC1=O (some centres undefined)
inactive: Potency (CAOV3) | Potency (CASKI) | Potency (Es-2) | Potency (HeLa) | Potency (Hek293T) | Potency (JEG-3) | Potency (OV90) | Potency (PA-1) | Potency (SKOV3) | Potency (Tov-21-G) | Potency (Tov112D)

COc1ccc(C(O[C@@H]2O[C@H](CO)[C@@H](O)[C@H](O)[C@H]2O)C(CO)Oc2ccc(/C=C/CO)cc2OC)cc1O (some centres undefined)
inactive: Potency (CAOV3) | Potency (CASKI) | Potency (Es-2) | Potency (HeLa) | Potency (Hek293T) | Potency (JEG-3) | Potency (OV90) | Potency (PA-1) | Potency (SKOV3) | Potency (Tov-21-G) | Potency (Tov112D)

C[C@@H]1O[C@@H](O[C@H]2[C@H](O[C@H]3[C@H](O[C@H]4CC[C@@]5(C)C(CC[C@]6(C)C5CC=C5[C@@H]7CC(C)(C(=O)O)C[C@@H](O)[C@]7(C)CC[C@]56C)[C@@]4(C)CO)O[C@H](C(=O)O)[C@@H](O)[C@@H]3O)O[C@H](CO)[C@H](O)[C@@H]2O)[C@H](O)[C@H](O)[C@H]1O (some centres undefined)
inactive: activity change, negative = cytotoxicity (CAOV3) 15.7% [at 11.6 µM] | activity change, negative = cytotoxicity (CASKI) 2.76% [at 11.6 µM] | activity change, negative = cytotoxicity (Es-2) 6.95% [at 11.6 µM] | activity change, negative = cytotoxicity (HeLa) 4.42% [at 11.6 µM] | activity change, negative = cytotoxicity (Hek293T) -2.11% [at 11.6 µM] | activity change, negative = cytotoxicity (JEG-3) -9.71% [at 11.6 µM] | activity change, negative = cytotoxicity (OV90) 0.848% [at 11.6 µM] | activity change, negative = cytotoxicity (PA-1) 3.43% [at 11.6 µM] | activity change, negative = cytotoxicity (SKOV3) 5.26% [at 11.6 µM] | activity change, negative = cytotoxicity (Tov-21-G) 6.81% [at 11.6 µM] | activity change, negative = cytotoxicity (Tov112D) 9.62% [at 11.6 µM]

CC(=O)OC[C@@]12[C@@H](OC(C)=O)C[C@@H](C)[C@](C)([C@@H]3C[C@H]4C=CO[C@H]4O3)[C@H]1CCC[C@]21CO1
inactive: Potency (CAOV3) | Potency (CASKI) | Potency (Es-2) | Potency (HeLa) | Potency (Hek293T) | Potency (JEG-3) | Potency (OV90) | Potency (PA-1) | Potency (SKOV3) | Potency (Tov-21-G) | Potency (Tov112D)

O=C(/C=C/c1ccc(O)cc1)O[C@H]1[C@@H]2C=CO[C@@H](O[C@@H]3O[C@H](CO)[C@@H](O)[C@H](O)[C@H]3O)[C@@H]2[C@@]2(CO)O[C@@H]12
inactive: Potency (CAOV3) | Potency (CASKI) | Potency (Es-2) | Potency (HeLa) | Potency (Hek293T) | Potency (JEG-3) | Potency (OV90) | Potency (PA-1) | Potency (SKOV3) | Potency (Tov-21-G) | Potency (Tov112D)

CC(C)C1=CC2=CCC3[C@](C)(CCC[C@@]3(C)C(=O)O)C2CC1O (some centres undefined)
inactive: Potency (CAOV3) | Potency (CASKI) | Potency (Es-2) | Potency (HeLa) | Potency (Hek293T) | Potency (JEG-3) | Potency (OV90) | Potency (PA-1) | Potency (SKOV3) | Potency (Tov-21-G) | Potency (Tov112D)

CC12CCC3c4ccc(O)cc4CCC3C1CCC2OC1OC(C(=O)O)C(O)C(O)C1O (centres undefined)
inactive: Potency (CAOV3) | Potency (CASKI) | Potency (Es-2) | Potency (HeLa) | Potency (Hek293T) | Potency (JEG-3) | Potency (OV90) | Potency (PA-1) | Potency (SKOV3) | Potency (Tov-21-G) | Potency (Tov112D)

CC(C)(O)/C=C1/C(=O)C(C)(C)C(=O)C(C)(C)C1(O)O[C@@H]1O[C@H](COC(=O)c2cc(O)c(O)c(O)c2)[C@@H](O)[C@H](O)[C@H]1O (some centres undefined)
inactive: Potency (CAOV3) | Potency (CASKI) | Potency (Es-2) | Potency (HeLa) | Potency (Hek293T) | Potency (JEG-3) | Potency (OV90) | Potency (PA-1) | Potency (SKOV3) | Potency (Tov-21-G) | Potency (Tov112D)

CCOC(=O)Nc1nc2ccccc2[nH]1
inactive: Potency (CAOV3) | Potency (CASKI) | Potency (Es-2) | Potency (HeLa) | Potency (Hek293T) | Potency (JEG-3) | Potency (OV90) | Potency (PA-1) | Potency (SKOV3) | Potency (Tov-21-G) | Potency (Tov112D)
